# Laboratory results: PubChem BioAssay (EPA / NIEHS)
# Inconclusive results are not listed. The source made the active and inactive calls. The calls were made as follows: active = hit-call score of the fitted dose curve at least 0.9, where 1 is the maximum; inconclusive = response in the unintended direction; inactive = score below 0.9.
# Legend:
# [1] = biological target: rabbit Imidazoline 2 Central (I2C), CKB (gene 100009085) (UniProt P00567); experiment: NVS_ENZ_rabI2C: NovaScreen (NVS) Enzymatic Assay for rabbit Imidazoline 2 Central (I2C) (AID 2283228)
# Outline: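 Rabbit brain membranes, cell-free; readout by filter-based scintillation counting 1.5 hours after dosing, loss of signal vs DMSO. Initial duplicate test at 25 uM, then concentration-response with 50 uM top concentration.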
# [2] = biological target: rat Constitutive Nitric Oxide Synthase (CNOS), Nos1 (gene 24598) (UniProt P29476); experiment: NVS_ENZ_rCNOS: NovaScreen (NVS) Enzymatic Assay for rat Constitutive Nitric Oxide Synthase (CNOS) (AID 2283236)
# Outline: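 Enzyme activity in rat brain membrane preparation, read 1 h after dosing by filter-based radiometric scintillation counting. Primary screen in duplicate at 25 uM; actives (e.g., ≥30% inhibition) then run in concentration-response up to 50 uM.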
# [3] = NVS_GPCR_bNPY_NonSelective: NovaScreen (NVS) G Protein-Coupled Receptor Assay for bovine Neuropeptide Y (NPY) Receptor, Non-selective Binding (AID 2283245)
# Description: (§1) NVS_GPCR_bNPY_NonSelective is a biochemical, single-readout assay that uses extracted gene-proteins from Bovine hippocampal membranes in a tissue-based cell-free assay. Measurements were taken 1 hour after chemical dosing in a 96-well plate.NVS_GPCR_bNPY_NonSelective is one of one assay component(s) measured or calculated from the NVS_GPCR_bNPY_NonSelective assay. It is designed to make measurements of radioligand binding, a form of binding reporter, as detected with scintillation counting signals by Filter-based radiodetection technology.Data from the assay component NVS_GPCR_bNPY_NonSelective was analyzed into 1 assay endpoint. This assay endpoint, NVS_GPCR_bNPY_NonSelective, was analyzed in the positive analysis fitting direction relative to DMSO as the negative control and baseline of activity. Using a type of binding reporter, loss-of-signal activity can be used to understand changes in the binding as they relate to the gene NPY. Furthermore, this assay endpoint can be referred to as a primary readout, because the performed assay has only produced 1 assay endpoint. To generalize the intended target to other relatable targets, this assay endpoint is annotated to the gpcr intended target family, where the subfamily is rhodopsin-like receptor. […]
# [4] = biological target: rat Adenylate Cyclase, Forskolin Stimulated, Adcy5 (gene 64532) (UniProt Q04400); experiment: NVS_ENZ_rACFSKBinding: NovaScreen (NVS) Enzymatic Assay for rat Adenylate Cyclase, Forskolin Stimulated (AID 2283232)
# Outline: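 Rat forebrain membrane preparation, cell-free, read 1 h after dosing by filter-based scintillation counting. Primary screen in duplicate at 25 uM; actives (e.g. ≥30% inhibition) rerun in concentration-response up to 50 uM; fit versus DMSO.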
# [5] = biological target: rat Acetylcholinesterase (AChE), Ache (gene 83817) (UniProt P37136); experiment: NVS_ENZ_rAChE: NovaScreen (NVS) Enzymatic Assay for rat Acetylcholinesterase (AChE) (AID 2283233)
# Outline: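 Rat brain membrane acetylcholinesterase activity measured colorimetrically 0.33 h after compound addition, loss of signal relative to DMSO. Primary screen in duplicate at 25 uM; actives re-run as concentration-response with 50 uM top concentration.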
# [6] = test system: rat Monoamine Oxidase, MAO-A, Peripheral (MAOAP), gene 29253; experiment: NVS_ENZ_rMAOAP: NovaScreen (NVS) Enzymatic Assay for rat Monoamine Oxidase, MAO-A, Peripheral (MAOAP) (AID 2283237)
# Outline: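 Rat liver mitochondrial membranes served as the MAO-A source, with enzyme activity measured by radiometric scintillation counting 1.17 hours after dosing. Loss of signal was fitted against DMSO; primary screen used 25 uM in duplicate, follow-up used concentration series.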
# [7] = test system: bovine Angiotensin II Receptor Type 2 (AT2), gene 407157; experiment: NVS_GPCR_bAT2: NovaScreen (NVS) G Protein-Coupled Receptor Assay for bovine Angiotensin II Receptor Type 2 (AT2) (AID 2283240)
# Description: as §1, with “NVS_GPCR_bAT2” for “NVS_GPCR_bNPY_NonSelective”, “cerebellar” for “hippocampal”, “plate.NVS_GPCR_bAT2” for “plate.NVS_GPCR_bNPY_NonSelective”, “NVS_GPCR_bAT2,” for “NVS_GPCR_bNPY_NonSelective,”, “AGTR2.” for “NPY.”
# Sequence of rabbit Imidazoline 2 Central (I2C), CKB (gene 100009085) (P00567 whole entry, looked up): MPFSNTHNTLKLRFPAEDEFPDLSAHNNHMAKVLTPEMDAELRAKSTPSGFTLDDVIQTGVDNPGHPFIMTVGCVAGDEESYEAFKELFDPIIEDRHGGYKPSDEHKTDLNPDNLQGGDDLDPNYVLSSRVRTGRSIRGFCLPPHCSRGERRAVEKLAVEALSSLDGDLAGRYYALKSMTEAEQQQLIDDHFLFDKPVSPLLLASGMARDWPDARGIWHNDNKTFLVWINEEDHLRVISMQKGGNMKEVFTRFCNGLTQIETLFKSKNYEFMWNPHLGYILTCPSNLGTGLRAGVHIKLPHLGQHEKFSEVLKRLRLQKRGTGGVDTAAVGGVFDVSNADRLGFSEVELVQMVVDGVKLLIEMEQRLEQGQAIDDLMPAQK
# Sequence of rat Constitutive Nitric Oxide Synthase (CNOS), Nos1 (gene 24598) (P29476 whole entry, looked up): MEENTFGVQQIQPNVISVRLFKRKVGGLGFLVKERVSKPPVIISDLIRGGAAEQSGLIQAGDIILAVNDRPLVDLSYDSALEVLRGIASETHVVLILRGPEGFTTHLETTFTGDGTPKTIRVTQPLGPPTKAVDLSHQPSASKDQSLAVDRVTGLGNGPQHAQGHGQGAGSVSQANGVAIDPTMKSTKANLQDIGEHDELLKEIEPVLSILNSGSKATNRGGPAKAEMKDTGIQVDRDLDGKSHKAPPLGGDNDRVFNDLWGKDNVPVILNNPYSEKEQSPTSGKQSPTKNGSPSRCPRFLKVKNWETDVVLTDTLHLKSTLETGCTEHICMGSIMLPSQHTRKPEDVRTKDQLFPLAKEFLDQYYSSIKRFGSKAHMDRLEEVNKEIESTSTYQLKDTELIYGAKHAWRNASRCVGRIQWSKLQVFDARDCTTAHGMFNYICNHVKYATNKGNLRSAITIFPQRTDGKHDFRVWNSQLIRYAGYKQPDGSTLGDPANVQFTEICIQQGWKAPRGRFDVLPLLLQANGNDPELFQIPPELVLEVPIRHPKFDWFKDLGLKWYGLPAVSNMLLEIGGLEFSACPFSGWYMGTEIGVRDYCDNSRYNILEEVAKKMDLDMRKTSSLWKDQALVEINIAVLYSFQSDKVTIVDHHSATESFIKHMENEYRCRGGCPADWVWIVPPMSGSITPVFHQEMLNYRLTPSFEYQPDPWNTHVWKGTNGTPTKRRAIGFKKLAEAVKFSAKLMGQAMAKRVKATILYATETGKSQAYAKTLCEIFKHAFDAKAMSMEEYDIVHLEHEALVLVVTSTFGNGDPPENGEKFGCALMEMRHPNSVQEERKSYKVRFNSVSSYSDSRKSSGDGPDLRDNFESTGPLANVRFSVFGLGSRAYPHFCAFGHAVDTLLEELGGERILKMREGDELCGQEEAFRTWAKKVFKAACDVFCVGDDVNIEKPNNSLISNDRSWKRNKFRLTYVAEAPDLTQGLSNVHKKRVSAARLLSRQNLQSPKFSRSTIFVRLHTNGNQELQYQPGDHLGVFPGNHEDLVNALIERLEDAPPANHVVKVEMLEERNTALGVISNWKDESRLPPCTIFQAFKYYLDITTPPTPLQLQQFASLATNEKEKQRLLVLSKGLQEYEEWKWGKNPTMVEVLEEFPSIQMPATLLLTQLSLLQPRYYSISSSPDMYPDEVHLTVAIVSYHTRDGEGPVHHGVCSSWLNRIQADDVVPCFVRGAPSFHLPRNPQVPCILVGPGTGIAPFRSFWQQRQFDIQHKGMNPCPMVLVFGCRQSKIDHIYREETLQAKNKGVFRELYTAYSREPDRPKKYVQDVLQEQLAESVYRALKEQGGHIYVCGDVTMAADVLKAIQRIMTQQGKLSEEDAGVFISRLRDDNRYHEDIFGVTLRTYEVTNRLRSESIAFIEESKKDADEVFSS
# Sequence of rat Adenylate Cyclase, Forskolin Stimulated, Adcy5 (gene 64532) (Q04400 whole entry, looked up): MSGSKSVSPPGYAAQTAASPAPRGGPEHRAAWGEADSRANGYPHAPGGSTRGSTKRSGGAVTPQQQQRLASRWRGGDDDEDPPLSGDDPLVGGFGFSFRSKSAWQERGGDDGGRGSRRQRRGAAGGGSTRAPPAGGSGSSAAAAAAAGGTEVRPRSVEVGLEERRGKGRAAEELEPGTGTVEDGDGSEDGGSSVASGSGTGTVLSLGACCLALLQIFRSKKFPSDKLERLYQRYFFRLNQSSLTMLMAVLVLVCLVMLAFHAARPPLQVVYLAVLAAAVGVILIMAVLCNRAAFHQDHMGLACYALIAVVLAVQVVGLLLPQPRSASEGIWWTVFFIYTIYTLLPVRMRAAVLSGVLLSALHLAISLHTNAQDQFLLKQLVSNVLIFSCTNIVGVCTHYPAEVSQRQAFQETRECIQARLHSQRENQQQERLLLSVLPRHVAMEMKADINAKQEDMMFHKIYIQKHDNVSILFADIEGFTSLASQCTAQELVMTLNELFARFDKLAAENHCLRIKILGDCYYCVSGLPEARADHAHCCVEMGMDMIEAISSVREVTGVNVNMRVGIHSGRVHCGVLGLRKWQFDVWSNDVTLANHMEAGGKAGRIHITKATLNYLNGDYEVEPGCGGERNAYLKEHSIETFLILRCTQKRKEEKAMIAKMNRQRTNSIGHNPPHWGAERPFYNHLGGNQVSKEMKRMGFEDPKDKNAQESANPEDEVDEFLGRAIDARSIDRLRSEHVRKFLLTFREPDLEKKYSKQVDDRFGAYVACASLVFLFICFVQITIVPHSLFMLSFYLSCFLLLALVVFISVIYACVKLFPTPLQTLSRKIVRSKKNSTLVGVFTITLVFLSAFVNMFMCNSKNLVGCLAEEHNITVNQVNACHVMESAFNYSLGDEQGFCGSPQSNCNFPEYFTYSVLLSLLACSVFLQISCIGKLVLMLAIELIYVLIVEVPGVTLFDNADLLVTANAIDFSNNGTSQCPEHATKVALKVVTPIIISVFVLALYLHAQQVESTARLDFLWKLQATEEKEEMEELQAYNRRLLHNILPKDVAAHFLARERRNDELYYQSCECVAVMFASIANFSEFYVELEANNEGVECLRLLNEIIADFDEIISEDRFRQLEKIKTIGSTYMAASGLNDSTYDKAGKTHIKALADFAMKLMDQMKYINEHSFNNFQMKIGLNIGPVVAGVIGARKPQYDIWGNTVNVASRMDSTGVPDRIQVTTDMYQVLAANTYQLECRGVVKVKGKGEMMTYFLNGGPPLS
# Sequence of rat Acetylcholinesterase (AChE), Ache (gene 83817) (P37136 whole entry, looked up): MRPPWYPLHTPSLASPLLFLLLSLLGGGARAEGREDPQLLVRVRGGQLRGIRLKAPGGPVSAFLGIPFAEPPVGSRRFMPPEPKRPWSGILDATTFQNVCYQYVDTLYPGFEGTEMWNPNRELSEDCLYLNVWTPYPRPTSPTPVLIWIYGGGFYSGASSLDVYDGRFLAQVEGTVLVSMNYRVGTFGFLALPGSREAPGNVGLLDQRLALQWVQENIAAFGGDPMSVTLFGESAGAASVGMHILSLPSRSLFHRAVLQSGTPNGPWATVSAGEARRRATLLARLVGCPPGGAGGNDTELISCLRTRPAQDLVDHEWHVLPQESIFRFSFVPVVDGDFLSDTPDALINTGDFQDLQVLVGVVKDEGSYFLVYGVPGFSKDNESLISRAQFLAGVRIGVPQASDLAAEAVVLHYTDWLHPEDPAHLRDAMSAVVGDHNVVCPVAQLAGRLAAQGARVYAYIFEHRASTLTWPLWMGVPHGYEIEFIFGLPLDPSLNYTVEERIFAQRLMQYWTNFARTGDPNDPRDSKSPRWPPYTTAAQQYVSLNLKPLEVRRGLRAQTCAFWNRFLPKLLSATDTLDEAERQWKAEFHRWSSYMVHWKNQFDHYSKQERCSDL
structure (smiles),measurement,setting,value
CN(C)c1nc(=O)n(C2CCCCC2)c(=O)n1C,AC50,[1],9.76 µM (active)
same,outcome,[2],inactive
CCCCCCCCCC[N+](C)(C)CCCCCCCCCC,AC50,[1],11.8 µM (active)
same,AC50,[3],22.5 µM (active)
CC(C)(c1ccccc1)c1ccc(O)cc1,outcome,[4],inactive
C[C@]12CCC(=O)C=C1CC[C@@H]1[C@@H]2CC[C@]2(C)C(=O)CC[C@@H]12,AC50,[5],24.4 µM (active)
CN(C)CCO,outcome,[2],inactive
Cc1cc(O)ccc1Cl,AC50,[6],19.1 µM (active)
CCNc1nc(NC(C)C)nc(SC)n1,outcome,[7],inactive
CO/C=C(/C(=O)OC)c1ccccc1COc1cccc(C(F)(F)F)n1,outcome,[3],inactive
